Holding throughout (experiment): protein-binding microarray (PBM); PBM: ~300 nM protein, 6 mM HEPES pH 7.8, 80 mM KCl, 0.5 mM EDTA, 0.5 mM EGTA, 6% glycerol, 35 ng/ul poly-dIdC, 1% milk, 1 h, room temperature; Ap Aiptasia and Nv Nematostella (sea anemones) / Co Capsaspora / Aq Amphimedon (sponge) / Dm Drosophila / Hu human; RHD is the Rel homology domain; high values mean tight binding
What all share (conditions): dsDNA, one strand shown

Experiment [1] has as its target T1, GST-Ap-NF-kB RHD (Exaiptasia pallida (Aiptasia), UniProt A0A913YAJ5 2-422).
T1 sequence: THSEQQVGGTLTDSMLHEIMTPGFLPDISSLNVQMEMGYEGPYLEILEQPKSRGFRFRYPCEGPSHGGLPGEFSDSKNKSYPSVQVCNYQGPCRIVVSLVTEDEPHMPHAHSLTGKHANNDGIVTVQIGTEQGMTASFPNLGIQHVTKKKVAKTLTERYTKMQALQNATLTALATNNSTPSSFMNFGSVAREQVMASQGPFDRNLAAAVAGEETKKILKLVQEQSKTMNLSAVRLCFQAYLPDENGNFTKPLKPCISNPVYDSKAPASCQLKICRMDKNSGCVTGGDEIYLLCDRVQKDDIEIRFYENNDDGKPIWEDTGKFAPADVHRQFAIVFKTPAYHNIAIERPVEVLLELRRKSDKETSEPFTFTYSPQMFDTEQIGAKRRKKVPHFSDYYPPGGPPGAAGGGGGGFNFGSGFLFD

Experiment [2] has as its target T2, GST-Nv-NF-kB (Cys allele) (Nematostella vectensis, UniProt E5G601 2-411).
T2 sequence: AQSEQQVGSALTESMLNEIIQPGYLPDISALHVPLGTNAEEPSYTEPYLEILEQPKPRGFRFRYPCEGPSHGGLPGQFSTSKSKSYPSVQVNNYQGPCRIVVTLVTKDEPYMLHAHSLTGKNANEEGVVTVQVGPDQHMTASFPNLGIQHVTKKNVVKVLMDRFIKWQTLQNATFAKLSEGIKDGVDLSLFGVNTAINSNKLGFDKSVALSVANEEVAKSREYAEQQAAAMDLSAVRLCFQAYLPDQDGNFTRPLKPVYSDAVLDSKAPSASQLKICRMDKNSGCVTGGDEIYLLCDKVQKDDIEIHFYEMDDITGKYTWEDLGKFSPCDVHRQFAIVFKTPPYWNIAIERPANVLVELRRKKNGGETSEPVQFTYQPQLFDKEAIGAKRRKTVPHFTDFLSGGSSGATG

Experiment [3] addresses T3, GST-Co-NF-kB (Capsaspora owczarzaki, UniProt F1ARL5 200-546).
T3 sequence: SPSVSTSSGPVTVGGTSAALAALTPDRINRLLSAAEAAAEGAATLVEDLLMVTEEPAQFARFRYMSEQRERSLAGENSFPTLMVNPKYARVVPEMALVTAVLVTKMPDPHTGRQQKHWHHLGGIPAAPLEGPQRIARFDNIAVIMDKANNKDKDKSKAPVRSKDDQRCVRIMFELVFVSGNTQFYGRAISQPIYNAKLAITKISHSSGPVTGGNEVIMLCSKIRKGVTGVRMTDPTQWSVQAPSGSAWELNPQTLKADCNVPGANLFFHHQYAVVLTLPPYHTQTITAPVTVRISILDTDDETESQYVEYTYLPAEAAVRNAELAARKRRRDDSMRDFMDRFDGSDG

For experiment [4], the target named is T4, GST-Dm-Relish (Drosophila melanogaster, UniProt Q94527 99-473).
T4 sequence: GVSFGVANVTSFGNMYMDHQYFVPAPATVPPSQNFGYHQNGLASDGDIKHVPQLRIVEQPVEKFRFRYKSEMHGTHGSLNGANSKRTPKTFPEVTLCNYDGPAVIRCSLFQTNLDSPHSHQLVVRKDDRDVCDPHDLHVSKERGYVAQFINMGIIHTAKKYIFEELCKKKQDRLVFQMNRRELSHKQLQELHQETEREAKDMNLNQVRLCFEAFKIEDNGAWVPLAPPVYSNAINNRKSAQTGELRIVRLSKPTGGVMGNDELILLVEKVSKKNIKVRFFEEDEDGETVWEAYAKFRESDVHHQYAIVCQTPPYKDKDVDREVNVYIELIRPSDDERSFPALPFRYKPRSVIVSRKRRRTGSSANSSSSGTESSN

Experiment [5] has as its target T5, GST-Aq-NF-kB (Amphimedon queenslandica, UniProt A9Y5G7 2-389).
T5 sequence: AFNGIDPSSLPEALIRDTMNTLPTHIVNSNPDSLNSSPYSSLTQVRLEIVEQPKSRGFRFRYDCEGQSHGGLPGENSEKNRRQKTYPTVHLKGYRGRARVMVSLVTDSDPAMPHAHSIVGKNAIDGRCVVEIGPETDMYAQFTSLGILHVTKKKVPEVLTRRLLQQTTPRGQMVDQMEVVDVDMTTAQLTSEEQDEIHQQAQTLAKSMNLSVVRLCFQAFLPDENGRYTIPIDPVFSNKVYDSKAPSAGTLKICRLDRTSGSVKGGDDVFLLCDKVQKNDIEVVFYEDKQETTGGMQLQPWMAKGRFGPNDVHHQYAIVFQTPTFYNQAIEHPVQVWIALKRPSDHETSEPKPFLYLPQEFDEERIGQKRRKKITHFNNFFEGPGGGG

For the sequence “CCGATTAACATCACATTCTCCCCTGATGTTAATCGGGTCTTGATTCGCTTGACGCTGCTG”, the binding signal in experiment [1] was 4.7 z-score; in experiment [2] it was 4.44 z-score; in experiment [3], 6.71 z-score; in experiment [4], 1.55 z-score; in experiment [5], 3.34 z-score.
Consider “CCGATTAACATCAAGTATTCCCATGATGTTAATCGGGTCTTGATTCGCTTGACGCTGCTG”, for which the binding signal in experiment [1] came to 2.44 z-score; in experiment [2] it was 2.26 z-score; in experiment [3], 3.57 z-score; in experiment [4], 2 z-score; in experiment [5], 1.85 z-score.
On the same counts, the results for “CCGATTAACATCAAAACAACCCCTGATGTTAATCGGGTCTTGATTCGCTTGACGCTGCTG” are 3.57 z-score, 3.44 z-score, 2.54 z-score, 2.68 z-score and 4.83 z-score.
For “CCGATTAACATCAAATTCCCAAATGATGTTAATCGGGTCTTGATTCGCTTGACGCTGCTG”, in that order: 1.72 z-score, 3.62 z-score, 2.55 z-score, 4.57 z-score and 2.31 z-score.
For “CCGATTAACATCAATACACCCCCTGATGTTAATCGGGTCTTGATTCGCTTGACGCTGCTG”, in that order: 3.75 z-score, 2.95 z-score, 4.19 z-score, 3.33 z-score and 3.5 z-score.
In the case of “CCGATTAACATCACGGGATTTCCTGATGTTAATCGGGTCTTGATTCGCTTGACGCTGCTG”, the binding signal in experiment [1] worked out at 4.81 z-score; in experiment [2], 4.51 z-score; in experiment [3], 1.37 z-score; in experiment [4], 7.57 z-score; in experiment [5], 6.62 z-score.
On the same counts, the results for “CCGATTAACATCAGGGGATCTACTGATGTTAATCGGGTCTTGATTCGCTTGACGCTGCTG” are 5.31 z-score, 4.68 z-score, 1.96 z-score, 9.02 z-score and 5.74 z-score.
As to “CCGATTAACATCAGGGTGTTTTATGATGTTAATCGGGTCTTGATTCGCTTGACGCTGCTG”, the binding signal was 2.75 z-score in experiment [1]; 2.67 z-score in experiment [2]; 1.55 z-score in experiment [3]; 3.11 z-score in experiment [4]; 4.69 z-score in experiment [5].
On the same counts, the results for “CCGATTAACATCAGGAGATTCCCTGATGTTAATCGGGTCTTGATTCGCTTGACGCTGCTG” are 3.76 z-score, 5.47 z-score, 2.78 z-score, 4.79 z-score and 7.56 z-score.
Turning to “CCGATTAACATCAGGGGTTCACCTGATGTTAATCGGGTCTTGATTCGCTTGACGCTGCTG”, the binding signal amounted to 3.84 z-score in experiment [1]; 2.71 z-score in experiment [2]; 1.45 z-score in experiment [3]; 8.89 z-score in experiment [4]; 4.82 z-score in experiment [5].
For “CCGATTAACATCAGGTTTTCCCATGATGTTAATCGGGTCTTGATTCGCTTGACGCTGCTG”, in that order: 3.58 z-score, 3.91 z-score, 4.33 z-score, 5.47 z-score and 4.82 z-score.
With “CCGATTAACATCAAAGAAATCCCTGATGTTAATCGGGTCTTGATTCGCTTGACGCTGCTG”, the binding signal in experiment [1] worked out at 4.82 z-score; in experiment [2], 4.34 z-score; in experiment [3] it was 1.36 z-score; in experiment [4], 6.17 z-score; in experiment [5], 4.61 z-score.
On the same counts, the results for “CCGATTAACATCAGGGGGCATTATGATGTTAATCGGGTCTTGATTCGCTTGACGCTGCTG” are 3.92 z-score, 4.06 z-score, 2.64 z-score, 2.7 z-score and 4.27 z-score.
For “CCGATTAACATCAAAAAAACCCATGATGTTAATCGGGTCTTGATTCGCTTGACGCTGCTG”, in that order: 3.72 z-score, 4.44 z-score, 1.87 z-score, 6.31 z-score and 5.47 z-score.
For “CCGATTAACATCACATTATCCCCTGATGTTAATCGGGTCTTGATTCGCTTGACGCTGCTG”, in that order: 4.81 z-score, 5.05 z-score, 4.75 z-score, 2.4 z-score and 3.81 z-score.
As to “CCGATTAACATCATACCCCCCCATGATGTTAATCGGGTCTTGATTCGCTTGACGCTGCTG”, the binding signal turned out to be 4.97 z-score in experiment [1]; 2.65 z-score in experiment [2]; 5.26 z-score in experiment [3]; 3.98 z-score in experiment [4]; 3.92 z-score in experiment [5].
For “CCGATTAACATCACGTAAATCCCTGATGTTAATCGGGTCTTGATTCGCTTGACGCTGCTG”, in that order: 2.65 z-score, 2.8 z-score, 1.01 z-score, 7.13 z-score and 3.3 z-score.
On the same counts, the results for “CCGATTAACATCAAAAGAATCCCTGATGTTAATCGGGTCTTGATTCGCTTGACGCTGCTG” are 3.44 z-score, 3.59 z-score, 1.15 z-score, 5.35 z-score and 4.69 z-score.
On the same counts, the results for “CCGATTAACATCAGGGGTTTTGATGATGTTAATCGGGTCTTGATTCGCTTGACGCTGCTG” are 3.81 z-score, 3.46 z-score, 1.34 z-score, 5.6 z-score and 3.25 z-score.
Regarding “CCGATTAACATCAGGCACCCCCCTGATGTTAATCGGGTCTTGATTCGCTTGACGCTGCTG”, the binding signal in experiment [1] was determined as 5.14 z-score; in experiment [2], 3.21 z-score; in experiment [3], 2.79 z-score; in experiment [4], 5.16 z-score; in experiment [5], 4.88 z-score.
For “CCGATTAACATCAGGACTTCCCATGATGTTAATCGGGTCTTGATTCGCTTGACGCTGCTG”, in that order: 3.08 z-score, 2.46 z-score, 1.82 z-score, 7.81 z-score and 4.72 z-score.
On the same counts, the results for “CCGATTAACATCAGGGAACTTTATGATGTTAATCGGGTCTTGATTCGCTTGACGCTGCTG” are 4.27 z-score, 4.23 z-score, 2.81 z-score, 4.83 z-score and 5.17 z-score.
Regarding “CCGATTAACATCACTGGGAAAACTGATGTTAATCGGGTCTTGATTCGCTTGACGCTGCTG”, the binding signal in experiment [1] amounted to 1.79 z-score; in experiment [2] it was 2.36 z-score; in experiment [3], 5.25 z-score; in experiment [4] it was 1.48 z-score; in experiment [5], 1.81 z-score.
On the same counts, the results for “CCGATTAACATCAGGCTTTTCCCTGATGTTAATCGGGTCTTGATTCGCTTGACGCTGCTG” are 2.62 z-score, 4.54 z-score, 2.51 z-score, 2.3 z-score and 6.49 z-score.
For “CCGATTAACATCAGGGAATCCACTGATGTTAATCGGGTCTTGATTCGCTTGACGCTGCTG”, in that order: 3.05 z-score, 3.31 z-score, 2.25 z-score, 7.85 z-score and 5.29 z-score.
With “CCGATTAACATCAGGGGGTCTACTGATGTTAATCGGGTCTTGATTCGCTTGACGCTGCTG”, the binding signal in experiment [1] stood at 4.22 z-score; in experiment [2] it was 2.44 z-score; in experiment [3], 1.58 z-score; in experiment [4], 7.11 z-score; in experiment [5] it was 4.4 z-score.
For “CCGATTAACATCAGGGTATTACCTGATGTTAATCGGGTCTTGATTCGCTTGACGCTGCTG”, in that order: 4.39 z-score, 6.02 z-score, 1.57 z-score, 5.28 z-score and 7.69 z-score.
On the same counts, the results for “CCGATTAACATCAGGGGAGTACATGATGTTAATCGGGTCTTGATTCGCTTGACGCTGCTG” are 4.22 z-score, 2.88 z-score, 3.31 z-score, 6.35 z-score and 3.06 z-score.

The values are drawn from publication PMC5700166.
